# How the values were obtained:
# Settings in all cases: concentration: 1 μM, replicates: in singlicate; n = 1
# MAP3K15 = system: MAP3K15
# MAP3K1 = system: MAP3K1
# MAP3K2 = system: MAP3K2
# MAP3K3 = system: MAP3K3
# MAP3K4 = system: MAP3K4
# MAP4K2 = system: MAP4K2
# MAP4K3 = system: MAP4K3
# MAP4K4 = system: MAP4K4
# MAP4K5 = system: MAP4K5
# MAPKAPK2 = system: MAPKAPK2
# MAPKAPK5 = system: MAPKAPK5
# MARK1 = system: MARK1
# MARK2 = system: MARK2
# MARK3 = system: MARK3
# MARK4 = system: MARK4
# MAST1 = system: MAST1
# MEK1 = system: T1, MEK1
# T1 construct: gene MAP2K1
# MEK2 = system: T2, MEK2
# T2 construct: gene MAP2K2
# MEK3 = system: T3, MEK3
# T3 construct: gene MAP2K3
# MEK4 = system: T4, MEK4
# T4 construct: gene MAP2K4
# 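Note: KINOMEscan kinase panel screen.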
Structure (SMILES),%Inh (MAP3K15) [%],%Inh (MAP3K1) [%],%Inh (MAP3K2) [%],%Inh (MAP3K3) [%],%Inh (MAP3K4) [%],%Inh (MAP4K2) [%],%Inh (MAP4K3) [%],%Inh (MAP4K4) [%],%Inh (MAP4K5) [%],%Inh (MAPKAPK2) [%],%Inh (MAPKAPK5) [%],%Inh (MARK1) [%],%Inh (MARK2) [%],%Inh (MARK3) [%],%Inh (MARK4) [%],%Inh (MAST1) [%],%Inh (MEK1) [%],%Inh (MEK2) [%],%Inh (MEK3) [%],%Inh (MEK4) [%]
C[C@@H]1CC[C@@H](C(=O)Nc2ccccc2)CN1c1cc(-c2ccc3c(N)n[nH]c3c2)nc(N)n1 [GSK2286062],46,0,16,0,4,3,0,0,0,0,0,0,9,0,0,3,15,1,33,8
COc1cccc(-c2ccc3c(NC(=O)C4CC4)n[nH]c3n2)c1 [SB-710903],0,35,15,0,32,0,0,53,3,16,0,0,0,0,9,42,0,0,0,17
O=C(O)C(F)(F)F.O=C(O)C(F)(F)F.O=c1[nH]ccc2nc(N[C@@H]3CCCNC3)nc(Nc3ccc(S(=O)(=O)N4CCOCC4)cc3)c12 [GSK2177277],67,22,100,99.9,0,100,99,97.6,99.8,65,61,95.3,98.2,90.5,97.1,27,96.6,91.6,99.4,99.4
Cc1cccc(Nc2nc(N[C@H]3CCNC3)ncc2C(N)=O)c1.Cl [GSK2197149],0,0,88,60,45,88,40,73,33,0,0,0,19,0,4,0,31,31,85,66
Cn1cc(-c2ccc3c(c2)CCN3C(=O)Cc2cccc(F)c2)c2c(N)ncnc21 [GSK2603358],0,15,84,50,66,18,64,0,57,31,0,69,0,0,34,5,15,0,0,26
CC(C)c1nc(-c2cccc(NS(=O)(=O)c3c(F)cccc3F)c2F)c(-c2ccnc(Nc3ccc(N4CCOCC4)nc3)n2)s1 [GSK2008607],0,15,97.7,80,91.7,0,88,40,88,0,0,0,24,0,80,0,0,64,57,100
COC(=O)Nc1nc2cc(Oc3ccc(NC(=O)Nc4cc(C(F)(F)F)ccc4F)cn3)ccc2[nH]1.Cl.Cl [GW681170],0,11,0,0,9,0,3,3,0,0,0,0,0,14,0,24,0,2,7,0
c1ccc(Oc2ccc(Nc3ccnc4cc(-c5ccc(CNCCN6CCOCC6)o5)ccc34)cc2)nc1 [GW567145],0,9,1,0,0,0,0,9,56,0,0,0,0,0,0,34,90.8,94.2,0,0
Cc1occc1-c1ncc(OC[C@@H](N)Cc2c[nH]c3ccccc23)cc1-c1ccc2[nH]nc(C)c2c1.O=C(O)C(F)(F)F [GSK682037],10,11,96.9,98.6,22,99.3,99.4,99.2,99.6,0,0,44,62,68,33,35,7,0,90.7,43
C[C@@H](Oc1cc(-n2cnc3cc(-c4ccnc(NCCS(C)(=O)=O)c4)ccc32)sc1C(N)=O)c1ccccc1Cl [GSK907232],6,92,10,0,35,20,85,21,96.3,0,0,11,34,43,20,6,0,0,0,26

# From article PMC5540273 (PLoS ONE, 2017)
